We go through 61 molecules from PubChem BioAssay AID904 (National Center for Advancing Translational Sciences (NCATS), 2007).

The whole screen tested about 55,000 compounds, of which about 530 (0.96%) were called active. Not shown: some 7% with an inconclusive outcome. Only a selection was taken, and actives are over-represented in it overall. Values without a mark were called inactive. The call rests on the fitted dose curve; in most records, active means well fitted cell-killing curve with a large enough effect; inconclusive means small, poorly fitted or top-dose-only effect; inactive means no such curve, though single readings can be large or run the other way.
Potency means the concentration at half of the fitted maximal effect.

The nature of this assay: qHTS Screen for Compounds that Selectively Target Cancer Cells with p53 Mutations: Cytotoxicity of p53 Null Cells at the Nonpermissive Temperature. Further: nearly all actives have a fitted effect of over 50% in size.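 On activity, negative = cell killing: 0% = DMSO only and -100% = full killing by 100 µM tamoxifen.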 The settings on record: H1299 p53-null (neo) cells, 39C, ATPlite viability, 24 h; series mostly up to 46.1 µM; activity, negative = cell killing: at the top concentration. The source says:
NIH Chemical Genomics Center [NCGC] NIH Molecular Libraries Screening Centers Network [MLSCN] MLSCN Grant: 1 X01 MH079844-01 Assay Submitter (PI): Dr. SUN, YI, University of Michigan NCGC Assay Overview: Synthetic Lethal Screen for Compounds to Kill Cancer Cells with p53 Mutation. Tumor suppressor gene p53 serves as a major cellular barrier against tumorigenesis. […] The goal of this screening is to identify small molecule probes that selectively kill cancer cells with mutations in p53. This screening was carried out using two lines of H1299 lung cancer cells. The H1299-p53 A138V line express a temperature sensitive p53 mutant (p53ts) in which the mutant p53 protein (A138V) is in the mutant confirmation when grown at 39C (the nonpermissive temperature) and in the wild type conformation when grown at 32C (the permissive temperature). A H1299-neo line (p53 null) grown at both 39C and 32C were used as counter-screens to filter out false positive associated with temperature shifting. The small molecular compounds that selectively target mutant p53-containing cancer cells were selected as candidate probes for further study. A cytotoxicity assay based on the measurement of ATP contents in cells was used in this screen. Concentration-responses of all the compounds in the library collection were determined in qHTS using the cell lines and temperature conditions as above.
NCGC Assay Protocol Summary: Both the H1299-p53A138V and H1299-neo cell lines were provided by Dr.Yi Sun, a PI at the University Michigan. The cells were maintained and cultured at 37C. The resuspended frozen cells were used to plate the cells in the 1536-well assay plates at a density of 600 cells per well in 5 ul medium. The assay plates with the cells were incubated at 37C for 16 to 30 hours before the experiments. The library compounds in DMSO solution were added to the cells in assay plates and incubated 24 hours at 39C (for mutant p53 conformation) or 32C (for normal p53 conformation as control). An ATP_lite assay kit (PerkinElmer) was used to determine the cell viability. Tomaxifen (100uM) was used as the positive control for cell killing. Data were normalized to the controls for basal activity (DMSO only) and 100% killing (100uM tamoxifen). AC50 values were determined from concentration-response data modeled with the standard Hill equation. P53 assay protocol: 1. Reagent; 5 uL H1299-p53A138V or H1299-neo cell cells/well 2. Time; overnight; 37C incubation 3. Compounds; 23 nL; 5.9 nM to 46 uM 4. Controls; 23 nL; Tamoxifen 100 uM 5. Time; 24 hr; 39C incubation 6. Reagent; 3 uL; ATP_Lite reagent 7. Time; 20 min; Room Temperature 8. Detection; Luminescence; Viewlux plate reader Keywords: p53, synthetic lethal, cancer, cell viability, cytotoxicity, H1299 cell line, luminescence, MLSMR, MLSCN, NIH Roadmap, qHTS, NCGC
A general note: Quantitative high-throughput screening tests each substance at several concentrations.
As to `COc1cc(CNC(=O)c2cc3n(n2)CCCN(Cc2cccc(F)c2)C3=O)cc(OC)c1OC`, the “activity, negative = cell killing” value is -11.9%. With `COc1ccc(NC(=O)Cn2c(=O)n(CCC(C)C)c(=O)c3cccnc32)cc1Cl`, the “activity, negative = cell killing” value was -16.3%. As to `CCCCOc1ccc(Cn2c(=O)oc3ccc(C)cc32)cc1OC`, the “activity, negative = cell killing” value is -20.1%.

For the molecule `CCOc1ccc(NC(=O)c2ncoc2-c2ccco2)cc1`, the Potency is 5.01 µM (active). Consider `Cc1nn(Cc2ccc(Cl)cc2)c(Cl)c1/C=N/NC(=O)CNc1ccccc1F`, for which the “activity, negative = cell killing” value is 34.8%. For the molecule `Cc1ccc(-c2nnc(Nc3ccc(OCC(N)=O)cc3)c3ccccc23)cc1S(=O)(=O)NCC1CCCO1` (stereo unspecified), the Potency is 12.6 µM (active). As for `Cc1ccn2c(Nc3ccc4c(c3)OCCO4)c(-c3ccc(C)s3)nc2c1`, the Potency is 10 µM (active). Consider `O=C(CC(NCc1cccnc1)C(=O)O)Nc1ccc(O)cc1` (stereo unspecified), for which the “activity, negative = cell killing” value is 2.24%. On to `CCCCOc1ccc(CN2C(=O)C(=O)c3cc(Br)cc(C)c32)cc1OC`, for which the Potency was 11.2 µM (active). Regarding `CCn1c(CNC(=O)c2ccccc2)nnc1SCC(=O)N1CCN(c2ccccc2)CC1`, the “activity, negative = cell killing” value was 6.06%. For `Cc1nn2c(=O)cc(COC(=O)c3cccc(NC(=O)COc4ccccc4Cl)c3)nc2s1`, the Potency is 6.31 µM (active). As to `CCCCN(CCCNC(=O)c1cc(Nc2ccccc2OC)nc2ccccc12)c1ccccc1`, the “activity, negative = cell killing” value was -2.39%. Turning to `CCc1ccccc1N1C(=O)CN(S(=O)(=O)CC)CC1(C)C(=O)NC1CCCCC1` (stereo unspecified), the “activity, negative = cell killing” value is 2.03%.

For the molecule `O=C(NC1CCN(C(=S)NCc2ccco2)CC1)c1ccc(F)cc1`, the “activity, negative = cell killing” value was 5.38%.

On to `O=C(Nc1cccc(F)c1)c1coc(=O)c(Br)c1`, for which the “activity, negative = cell killing” value is 22%. Turning to `COc1cc(-c2cc3n(C)c(C)c(CCC(=O)Nc4ccc(F)cc4)c(=O)n3n2)cc(OC)c1OC`, the “activity, negative = cell killing” value was -1.61%.

In the case of `COc1ccc(C(=O)Nc2onc3c2CCCC3)cc1`, the Potency is 7.94 µM (active). `CCSc1ncc(Cl)c(C(=O)Nc2cc(C)ccc2C)n1`: the “activity, negative = cell killing” value is -0.257%. For `Cc1ccc(S(=O)(=O)NC2(C(F)(F)F)NC(=O)N(CCc3ccccc3)C2=O)cc1` (stereo unspecified), the “activity, negative = cell killing” value was 0.252%. As to `Cc1cccc(NC(=O)Cn2nc(-c3ccc(Cl)cc3)c3ccccc3c2=O)c1`, the “activity, negative = cell killing” value is 1.82%.

For the molecule `COC(=O)c1nc2ccccc2s1`, the “activity, negative = cell killing” value is 6.87%. For `N#Cc1c(-c2ccc(F)cc2)cc(C2CC2)nc1SCC(=O)c1cccs1`, the activity, negative = cell killing was -5.05% [at 1.84 µM]. With `COc1ccc(CCNC(=O)/C(C#N)=C2\N=C(NC(=O)c3cccs3)c3ccccc32)cc1`, the “activity, negative = cell killing” value was -0.547%. As to `C=Cc1ccc(Cn2c(C(=O)O)c(CNC3CCCC3)c3ccc(C)cc32)cc1`, the “activity, negative = cell killing” value is -17.8%. Turning to `Cc1ccc(O)c(NC(=O)CCS(=O)(=O)c2nc(-c3ccc4c(c3)OCO4)cc(C(F)(F)F)n2)c1`, the “activity, negative = cell killing” value was 68.3%. In the case of `CC1=C(c2ccc(C)cc2)S(=O)(=O)NC1=NCCCN1CCN(c2cc(C)ccc2C)CC1`, the “activity, negative = cell killing” value was -8.74%. `Cc1ccccc1CSc1nc2c([nH]c3ccccc32)c(=O)n1C`: the “activity, negative = cell killing” value is 12.6%.

Turning to `COc1ccc(NC(=O)CN2C(=O)C(c3ccccc3)=NC23CCCCCC3)cc1OC`, the “activity, negative = cell killing” value was 23.8%.

For `Cc1ccccc1-c1nc2scc(CCNC(=O)C(=O)Nc3ccc(F)cc3F)n2n1`, the Potency entry is “inactive”. With `COc1cccc(CNC(=O)C(=O)NCC(c2cccs2)S(=O)(=O)c2ccccc2)c1` (stereo unspecified), the “activity, negative = cell killing” value is -16.5%. For the molecule `CCOc1ccc(N(Cc2ccccc2)C(=O)c2nc(S(C)(=O)=O)ncc2Cl)cc1`, the Potency was 10 µM (active). On to `Cc1ccc(C)c(N2CCN(CCCNC(=O)Nc3ccc(Cl)cc3)CC2)c1`, for which the Potency is 5.01 µM (active).

As to `Cc1ccc(-c2nc(S(=O)(=O)c3ccc(C)cc3)c(N3CCCCCC3)o2)cc1`, the “activity, negative = cell killing” value was 3.17%. Turning to `CCCS(=O)(=O)c1ncc(Cl)c(C(=O)Nc2scc(-c3ccccc3)c2C(=O)OCC)n1`, the “activity, negative = cell killing” value is -27.2%.

`O=C(Nc1nc2c(s1)CCCC2)c1ccccc1F`: the Potency was 7.94 µM (active). Turning to `CC(=O)c1ccc(NC(=O)c2nc3nc(C)cc(C(F)F)n3n2)cc1`, the “activity, negative = cell killing” value is 11.3%. Take `Cc1ccc(NC(=O)c2sc3nc(N)c(C#N)cc3c2N)cc1`: the activity, negative = cell killing is 9.07% [at 1.84 µM].

For `CCOC(=O)c1cc2c(=O)n3ccccc3nc2n(CC2CCCO2)c1=NC(=O)c1ccc(C(C)(C)C)cc1` (stereo unspecified), the “activity, negative = cell killing” value was 10.4%. As to `Cc1ccccc1-n1c(C)cc(/C=C2\NC(=O)NC2=O)c1C`, the Potency is 8.91 µM (active). As for `O=C(CSc1oc(-c2ccc(F)cc2)nc1S(=O)(=O)c1ccc(Br)cc1)NC1CCCCC1`, the “activity, negative = cell killing” value was -7.12%. For `CNc1ccc(NC(C)=O)cc1[N+](=O)[O-]`, the activity, negative = cell killing was -11.3% [at 1.84 µM]. As for `COc1ccccc1NC(=O)c1cc(S(=O)(=O)NCCc2ccccc2)ccc1F`, the “activity, negative = cell killing” value is 10.5%. Same read-out and setting: to `COC(=O)c1ccccc1NC(=O)Cn1c(=O)n(-c2cccc(C(F)(F)F)c2)c(=O)c2c(C)c(C)sc21` belongs -6.26%.

Regarding `Cc1ccccc1CNC(=O)C(=O)NCC(c1cccs1)S(=O)(=O)c1cccs1` (stereo unspecified), the “activity, negative = cell killing” value is 35.3%.

With `COc1ccc(-c2nnc(SCc3cccnc3)o2)cc1`, the “activity, negative = cell killing” value was -29.7%. In the case of `CCC(=O)N1c2ccccc2CC1C(=O)N1CCN(c2ccccc2F)CC1` (stereo unspecified), the “activity, negative = cell killing” value is -6.5%. As to `Cc1ccc(Cl)cc1NC(=O)CSc1nccn1C`, the “activity, negative = cell killing” value was 28.3%. On to `CCOc1ccc(S(=O)(=O)N/N=C(\C)c2ccc(Cl)c(Cl)c2Cl)cc1`, for which the “activity, negative = cell killing” value is 13.3%. `CCOC(=O)c1ccc(NC(=O)Cn2cc(S(=O)(=O)Cc3ccccc3F)c3ccccc32)cc1`: the “activity, negative = cell killing” value is -3.04%. On the same count and under the same terms, to `Cc1ccc(OCC(=O)OCc2cc(=O)n3nc(C4CC4)sc3n2)cc1` belongs -8.09%; to `CCOc1cccc2c1N[C@@H](c1ccc(C(=O)O)cc1)[C@H]1CC=C[C@@H]21`, 2.51%. For the molecule `Cc1[nH]c2ccccc2c1/C=N/NC(=O)CNC(=O)c1ccc2c(c1)OCO2`, the activity, negative = cell killing is 2.07% [at 1.84 µM]. Same read-out and setting: to `COc1ccccc1OCC(=O)Nc1nnc2n1CCS2` belongs 17%; to `COCCn1c(SCC(=O)c2cc(C)ccc2C)nc2cc(C(=O)NC3CCCC3)ccc2c1=O`, 10.6%; to `C/C(CC(=O)Nc1ccc(Cl)cc1)=N\NC(=O)C(=O)NCCO`, -7.37%. As to `Cc1nn2c(=O)cc(COC(=O)c3ccccc3NC(=O)COc3ccccc3C)nc2s1`, the “activity, negative = cell killing” value is -5.99%. Take `CCCS(=O)(=O)Nc1cccc(-c2cn3ccsc3n2)c1`: the “activity, negative = cell killing” value was -16.7%. With `Cc1ccc(NS(=O)(=O)c2ccc3c(c2)CC(=O)N3)cc1Cl`, the “activity, negative = cell killing” value was -10.8%.

On to `COc1ccc(S(=O)(=O)NCC(c2ccco2)N2CCOCC2)cc1` (stereo unspecified), for which the “activity, negative = cell killing” value was 5.2%. `COc1ccc(CCN2C(=O)C3CC=C(C)CC3C2=O)cc1OC` (stereo unspecified): the “activity, negative = cell killing” value is 9.02%. Take `COc1ccc2oc(=O)c(-c3cn4c(n3)sc3cc(OC)ccc34)cc2c1`: the “activity, negative = cell killing” value was -0.0282%.
